# According to PubChem BioAssay (NCATS):
# Records with an inconclusive call do not appear. Calls of active or inactive are those of the source. Unless noted, calls come from the whole dose curve.
# Tested on: not listed separately
# Assay: A High-Content qHTS Against Drug Library for the Identification of Small Molecules that Inhibit DYT1 Early Onset Primary Dystonia-Associated Cell Pathology (AID 1645839)
# Details: HEK293 Flp-In EGFP-delE TorsinA, punctate imaging, 48 h; series mostly up to 46.1 µM; % pathology change, negative = correction: at the top concentration
# Summary of the method: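 Readout: %pathology, the punctate EGFP-TorsinA distribution from imaging, as the primary channel and cell count as the toxicity counterscreen. HEK293 Flp-In cells expressing delE TorsinA were induced with tetracycline and treated with compound for 48 h.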
row,Compound,"% pathology change, negative = correction"
1,O=C1CC[C@H](C(=O)N2CCCCC2)N1,-0.0941% (inactive)
2,CCCC(CCC)(C(=O)OCC)C(=O)OCC,-0.262% (inactive)
3,Cc1ccc2c(Cl)cc(Cl)c(O)c2n1,-13.7% (inactive)
4,N#Cc1cc(NC(=O)C(=O)O)c(Cl)c(NC(=O)C(=O)O)c1,16.8% (inactive)
5,O=C(CCCl)NCc1ccccc1,2.3% (inactive)
6,C=CCOc1cc(Cl)ccc1C(=O)NCCN(CC)CC,-9.01% (inactive)
7,COc1cc(C=O)ccc1O,-3.46% (inactive)
8,CCN1CCN(C(=O)N[C@@H](C(=O)N[C@@H]2C(=O)N3[C@@H]2SC(C)(C)[C@H]3C(=O)O)c2ccccc2)C(=O)C1=O,16.1% (inactive)
9,Fc1ccc(C(c2ccc(F)cc2)N2CCNCC2)cc1,10.3% (inactive)
10,CCOc1ncc(F)c(=O)[nH]1,3.11% (inactive)
11,CC(COc1ccccc1)NN (centres undefined),-11.7% (inactive)
12,CC(C)=CCC/C(C)=C/CC/C(C)=C/CCC(=O)OC/C=C(\C)CCC=C(C)C,1.94% (inactive)
13,CCCCC(O)/C=C(C)/C=C/C=C/C(=O)N1CCCC1=O (centres undefined),1.27% (inactive)
14,CCCCCC[C@@H](CCC)C(=O)O,8.52% (inactive)
15,CCO[C@H](Cc1ccc(OCCc2ccc(OS(C)(=O)=O)cc2)cc1)C(=O)O,-16.5% (inactive)
16,NC(=O)NS(=O)(=O)c1ccc(Cl)cc1,1.58% (inactive)
17,Nc1ccc(C(=O)OCC(O)CO)cc1 (centres undefined),-6.96% (inactive)
18,CCOC(=O)C(O)c1ccccc1 (centres undefined),2.02% (inactive)
19,CC(=O)c1ccc(O)c(C(N)=O)c1,1.79% (inactive)

row,Compound,"% pathology change, negative = correction"
1,Nc1nc(=O)n([C@@H]2O[C@H](CO)[C@@H](O)[C@@H]2F)cc1I,1.65% (inactive)
2,C1=CC2C3C=CC(C3)C2C1 (centres undefined),-7.13% [at 91.7 µM] (inactive)
3,Cc1cc(O)c(C)c(C)c1O,-28.2% (inactive)
4,CCCCOC(=O)CCCCCCCCC(=O)OCCCC,11.8% (inactive)
5,CC(C)C(=O)Nc1cccc(C(F)(F)F)c1,0.745% (inactive)
6,CN=C(N)NC(=O)Nc1c(C)cccc1C,6.4% (inactive)
7,O=C1NC(c2ccccc2)(c2ccccc2)C(=O)N1COP(=O)(O)O,-26.5% (inactive)
8,CC1(C)S[C@@H]2[C@H](NC(=O)C(c3ccccc3)S(=O)(=O)O)C(=O)N2[C@H]1C(=O)O (some centres undefined),7.86% (inactive)
9,CCC1(c2cnc[nH]2)Cc2ccccc2C1,1.74% (inactive)
10,CCN(CC)CC(=O)Oc1ccc(NC(C)=O)cc1,0.0712% (inactive)
11,O=C(C1CCCCC1)N1CC(=O)N2CCCc3ccccc3C2C1 (centres undefined),-15.8% (inactive)
12,CC(=O)O[C@@H]1CC2C3CCc4cc(OC(=O)c5ccccc5)ccc4C3CCC2(C)[C@H]1OC(C)=O (some centres undefined),11.3% (inactive)
13,Cc1ccccc1C(=O)N1CC/C(=N\OS(=O)(=O)O)c2ccc(Cl)cc21,12.5% (inactive)
14,CCOc1ccccc1OCC1CNCCO1 (centres undefined),-4% (inactive)
15,CO/N=C(/C(=O)N[C@@H]1C(=O)N2C(C(=O)OCOC(=O)C(C)(C)C)=C(C)CS[C@H]12)c1csc(N)n1,4.14% (inactive)
16,CCOc1c(N2CCOCC2)cnn(C)c1=O,2.62% (inactive)
17,C=C(C)C(=O)OCC(O)CO (centres undefined),0.543% (inactive)
18,C[C@H]1C[C@H](O)c2ccsc2S1(=O)=O,13.5% (inactive)

# Molecular target: Cytochrome P450 2D6 (Homo sapiens) (UniProt P10635)
# Sequence (P10635 whole entry, looked up): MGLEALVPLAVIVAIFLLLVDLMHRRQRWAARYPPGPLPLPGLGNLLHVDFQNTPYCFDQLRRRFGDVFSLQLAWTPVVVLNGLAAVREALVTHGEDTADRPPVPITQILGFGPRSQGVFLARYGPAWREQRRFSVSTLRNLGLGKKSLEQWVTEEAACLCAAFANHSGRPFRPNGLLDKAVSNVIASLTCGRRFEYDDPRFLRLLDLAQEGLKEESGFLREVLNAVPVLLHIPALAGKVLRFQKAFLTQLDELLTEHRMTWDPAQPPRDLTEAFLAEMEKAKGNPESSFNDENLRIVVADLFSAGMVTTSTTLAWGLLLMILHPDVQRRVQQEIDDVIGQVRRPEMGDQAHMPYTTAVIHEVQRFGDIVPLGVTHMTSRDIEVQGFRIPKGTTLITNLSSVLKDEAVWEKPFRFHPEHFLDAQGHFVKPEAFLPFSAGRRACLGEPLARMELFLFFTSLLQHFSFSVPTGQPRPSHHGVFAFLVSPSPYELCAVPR
# Assay: Cytochrome P450 family 2 subfamily D member 6 (CYP2D6) small molecule antagonists: luciferase biochemical (cell-free) qHTS assay (AID 1645840; active = well fitted inhibition curve with a large enough effect in the repeat runs; note: nearly all actives have a fitted effect of over 55% in size; note: potency is the fitted concentration of half-maximal effect; for activity change, negative = inhibition: % is set by controls: 0 for no effect and ±100 for the full control effect)
# Details: P450-Glo CYP2D6 enzyme, luciferin luminescence, 1 h; series mostly up to 57.4 µM; activity change, negative = inhibition: at the top concentration
# Summary of the method: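 P450-Glo luminescent screen: recombinant CYP2D6 enzyme–proluciferin substrate mix preincubated with compound 10 min at room temperature, then NADPH regeneration added for 1 h at room temperature. Detection reagent added for 20 min; luciferin light read as relative luminescence units.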
Compound,"activity change, negative = inhibition",Potency
O=C1CC[C@H](C(=O)N2CCCCC2)N1,7.9% (inactive),
CCCC(CCC)(C(=O)OCC)C(=O)OCC,-16.8% (inactive),
Cc1ccc2c(Cl)cc(Cl)c(O)c2n1,14% (inactive),
N#Cc1cc(NC(=O)C(=O)O)c(Cl)c(NC(=O)C(=O)O)c1,1.75% (inactive),
O=C(CCCl)NCc1ccccc1,5.12% (inactive),
C=CCOc1cc(Cl)ccc1C(=O)NCCN(CC)CC,,0.275 µM (active)
COc1cc(C=O)ccc1O,6.94% (inactive),
CCN1CCN(C(=O)N[C@@H](C(=O)N[C@@H]2C(=O)N3[C@@H]2SC(C)(C)[C@H]3C(=O)O)c2ccccc2)C(=O)C1=O,-9.81% (inactive),
Fc1ccc(C(c2ccc(F)cc2)N2CCNCC2)cc1,,7.76 µM (active)
CCOc1ncc(F)c(=O)[nH]1,-18.3% (inactive),
CC(COc1ccccc1)NN (centres undefined),,16.9 µM (active)
CC(C)=CCC/C(C)=C/CC/C(C)=C/CCC(=O)OC/C=C(\C)CCC=C(C)C,-2.2% (inactive),
CCCCC(O)/C=C(C)/C=C/C=C/C(=O)N1CCCC1=O (centres undefined),3.23% (inactive),
CCCCCC[C@@H](CCC)C(=O)O,5.15% (inactive),
CCO[C@H](Cc1ccc(OCCc2ccc(OS(C)(=O)=O)cc2)cc1)C(=O)O,19% (inactive),
NC(=O)NS(=O)(=O)c1ccc(Cl)cc1,-9.38% (inactive),
Nc1ccc(C(=O)OCC(O)CO)cc1 (centres undefined),4.23% (inactive),
CCOC(=O)C(O)c1ccccc1 (centres undefined),9.78% (inactive),
CC(=O)c1ccc(O)c(C(N)=O)c1,5.94% (inactive),

Compound,"activity change, negative = inhibition",Potency
Nc1nc(=O)n([C@@H]2O[C@H](CO)[C@@H](O)[C@@H]2F)cc1I,2.79% (inactive),
C1=CC2C3C=CC(C3)C2C1 (centres undefined),3.5% [at 115 µM] (inactive),
Cc1cc(O)c(C)c(C)c1O,-6.69% (inactive),
CCCCOC(=O)CCCCCCCCC(=O)OCCCC,1.14% (inactive),
CC(C)C(=O)Nc1cccc(C(F)(F)F)c1,-17.8% (inactive),
CN=C(N)NC(=O)Nc1c(C)cccc1C,3.19% (inactive),
O=C1NC(c2ccccc2)(c2ccccc2)C(=O)N1COP(=O)(O)O,-1.9% (inactive),
CC1(C)S[C@@H]2[C@H](NC(=O)C(c3ccccc3)S(=O)(=O)O)C(=O)N2[C@H]1C(=O)O (some centres undefined),-19.8% (inactive),
CCC1(c2cnc[nH]2)Cc2ccccc2C1,,0.309 µM (active)
CCN(CC)CC(=O)Oc1ccc(NC(C)=O)cc1,0.515% (inactive),
O=C(C1CCCCC1)N1CC(=O)N2CCCc3ccccc3C2C1 (centres undefined),4.78% (inactive),
CC(=O)O[C@@H]1CC2C3CCc4cc(OC(=O)c5ccccc5)ccc4C3CCC2(C)[C@H]1OC(C)=O (some centres undefined),4.33% (inactive),
Cc1ccccc1C(=O)N1CC/C(=N\OS(=O)(=O)O)c2ccc(Cl)cc21,4.21% (inactive),
CCOc1ccccc1OCC1CNCCO1 (centres undefined),-22.9% (inactive),
CO/N=C(/C(=O)N[C@@H]1C(=O)N2C(C(=O)OCOC(=O)C(C)(C)C)=C(C)CS[C@H]12)c1csc(N)n1,-21.4% (inactive),
CCOc1c(N2CCOCC2)cnn(C)c1=O,5.78% (inactive),
C=C(C)C(=O)OCC(O)CO (centres undefined),8.77% (inactive),
C[C@H]1C[C@H](O)c2ccsc2S1(=O)=O,-20.2% (inactive),
